# Results published in PubChem BioAssay.
# The source made the active and inactive calls.
# Key:
# [1] = system: PRMT1 (protein arginine N-methyltransferase 1); experiment: small molecules binding arginine methyltransferase PRMT1 – biochemical, small-molecule microarray, 635 nm fluorescence, primary screen (AID 1088); conditions: higher = more signal;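 also: binding of Prmt1 protein to compounds spotted on small-molecule microarray slides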
# [2] = growth effects on S. cerevisiae YJM789 – YJM789 clinical isolate, OD600, 24 h, basal, primary screen (AID 1089); conditions: higher = more signal, called active from +8 up or from −8 down;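 also: growth of clinical yeast isolate S. cerevisiae YJM 789 seeded 1000 cells per well; test concentration not given here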
# [3] = S. pombe growth modifiers, basal conditions – strain 972, OD600, 24 h, no modulator, primary screen (AID 1090);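 also: basal condition with compound alone and no growth modifier present; test concentration not given here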; conditions: S. pombe 972 growth, higher = more signal, called active from +8 up or from −8 down
# [4] = budding yeast growth modifiers under rapamycin – strain BY4716, OD600, 96 h, primary screen (AID 1091); also: test concentration not given here; conditions: S. cerevisiae BY4716 + rapamycin, higher = more signal, called active from +8 up or from −8 down
# [5] = target: Torsin-1A-interacting protein 2 (Homo sapiens) (UniProt Q8NFQ8); experiment: small molecules binding lysate-expressed LULL1 – cell lysate, human LULL1 lysate, 635/667 nm fluorescence, primary screen (AID 1092); conditions: small-molecule microarray, hLULL1 lysate binding, 635 nm fluorescence; higher = more signal;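 also: probe is lysate of COS7 cells overexpressing human LULL1; score merges per-feature 667 nm fluorescence with signal-to-noise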
# [6] = optical density change of DRC41 E. coli – strain DRC41, OD650, 24 h, E. coli filamentation project, primary screen (AID 1093);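 also: MC1000 strain lacking acrAB efflux and sulA so SOS filamentation is blocked; test concentration not given here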; conditions: E. coli DRC41 growth, higher = more signal, called active from +8 up or from −8 down
# [7] = probe aLefty2 binding to arrayed compounds – biochemical, biotinylated probe, 635/667 nm fluorescence, primary screen (AID 1094); conditions: small-molecule microarray, higher = more signal;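 also: score merges spot fluorescence near 667 nm with spot signal-to-noise ratio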
# [8] = system: Noggin (protein binding on small-molecule microarray); experiment: small molecules binding Noggin protein – biochemical, 635/667 nm fluorescence, primary screen (AID 1095); conditions: 635 nm fluorescence, higher = more signal;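 also: score merges 667 nm feature fluorescence with signal to noise over triplicate slides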
# [9] = target: Neurogenic locus notch homolog protein 3 (Homo sapiens) (UniProt Q9UM47); experiment: small molecules binding NOTCH3 protein – biochemical, 635/667 nm fluorescence, primary screen (AID 1096); conditions: small-molecule microarray, 635 nm fluorescence, higher = more signal
# [10] = probe aEGFR binding to arrayed compounds – biochemical, biotinylated probe, 635/667 nm fluorescence, primary screen (AID 1097); conditions: small-molecule microarray, higher = more signal;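 also: probe is a biotinylated anti-EGFR antibody binding compounds printed on slides; score combines fluorescence near 667 nm and signal to noise of each spot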
# [11] = system: Plasmodium falciparum Sir2 (PF13_0152, Sir2A); experiment: Plasmodium falciparum Sir2A binding compounds – biochemical, small-molecule microarray, 635 nm fluorescence, primary screen (AID 1098); conditions: fluorescence 635 nm, higher = more signal;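 also: score merges spot fluorescence intensity with its signal-to-noise ratio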
# [12] = probe aDKK1 binding to arrayed compounds – biochemical, biotinylated probe, 635/667 nm fluorescence, primary screen (AID 1099); conditions: small-molecule microarray, higher = more signal;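 also: score merges 667nm spot fluorescence with signal to noise across triplicate slides; reference of the scale not given here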
# [13] = probe aCHRDL2 binding to arrayed compounds – biochemical, biotinylated probe, 635/667 nm fluorescence, primary screen (AID 1100); conditions: small-molecule microarray, higher = more signal
# [14] = change in splice reporter luminescence, either direction, cell-based, HEK293, spliceosome inhibition project, primary screen (AID 1101); conditions: HEK293 splicing luciferase reporter, 24 h, higher = more signal, called active from +8 up or from −8 down;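 also: HEK293 cells carrying a splicing-competent luciferase reporter gene; test concentration not given here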
# [15] = target: Fibroblast growth factor 10 (Homo sapiens) (UniProt O15520); experiment: compounds binding fibroblast growth factor 10 – biochemical, small-molecule microarray, 635 nm fluorescence, primary screen (AID 1102); conditions: FGF10 binding, fluorescence 635 nm, higher = more signal
# [16] = system: glycogen synthase kinase-3 (GSK3A per assay name; protocol says GSK3B); experiment: compounds binding glycogen synthase kinase-3 – biochemical, small-molecule microarray, 635 nm fluorescence, GSK3A, primary screen (AID 1103); conditions: fluorescence 635 nm, higher = more signal; also: the record names both GSK3A and GSK3B
# [17] = target: Epidermal growth factor receptor (Homo sapiens) (UniProt P00533); experiment: compounds binding epidermal growth factor receptor – biochemical, small-molecule microarray, 635 nm fluorescence, primary screen (AID 1104); conditions: EGFR binding, higher = more signal;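 also: score merges 667 nm emission intensity with spot signal to noise over triplicate slides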
# [18] = target: Follistatin-related protein 3 (Homo sapiens) (UniProt O95633); experiment: compounds binding follistatin-related protein 3 – biochemical, small-molecule microarray, 635 nm fluorescence, primary screen (AID 1105); conditions: FSTL3 binding, higher = more signal;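 also: score merges emission near 667 nm and signal to noise per printed spot across three slides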
# [19] = target: Dickkopf-related protein 1 (Homo sapiens) (UniProt O94907); experiment: small molecules binding DKK1 protein – biochemical, small-molecule microarray, 635 nm fluorescence scan, primary screen (AID 1106); conditions: higher = more signal;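 also: score merges emission near 667 nm with signal to noise over three replicate slides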
# [20] = system: Inhibin beta A chain (activin A); experiment: small molecules binding activin A – biochemical, small-molecule microarray, 635 nm fluorescence scan, primary screen (AID 1107); conditions: INHBA, higher = more signal;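 also: mouse activin A protein probed at 4.33 µg/mL on printed slides; score merges bound-protein fluorescence near 667 nm with spot signal-to-noise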
# Sequence of Fibroblast growth factor 10 (Homo sapiens) (O15520 whole entry, looked up): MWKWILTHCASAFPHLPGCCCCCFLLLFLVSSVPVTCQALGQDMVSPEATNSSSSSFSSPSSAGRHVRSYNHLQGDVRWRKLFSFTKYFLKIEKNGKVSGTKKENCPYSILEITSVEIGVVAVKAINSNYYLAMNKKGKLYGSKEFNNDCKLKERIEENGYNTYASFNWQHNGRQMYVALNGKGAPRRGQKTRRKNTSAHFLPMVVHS
# Sequence of Torsin-1A-interacting protein 2 (Homo sapiens) (Q8NFQ8 whole entry, looked up): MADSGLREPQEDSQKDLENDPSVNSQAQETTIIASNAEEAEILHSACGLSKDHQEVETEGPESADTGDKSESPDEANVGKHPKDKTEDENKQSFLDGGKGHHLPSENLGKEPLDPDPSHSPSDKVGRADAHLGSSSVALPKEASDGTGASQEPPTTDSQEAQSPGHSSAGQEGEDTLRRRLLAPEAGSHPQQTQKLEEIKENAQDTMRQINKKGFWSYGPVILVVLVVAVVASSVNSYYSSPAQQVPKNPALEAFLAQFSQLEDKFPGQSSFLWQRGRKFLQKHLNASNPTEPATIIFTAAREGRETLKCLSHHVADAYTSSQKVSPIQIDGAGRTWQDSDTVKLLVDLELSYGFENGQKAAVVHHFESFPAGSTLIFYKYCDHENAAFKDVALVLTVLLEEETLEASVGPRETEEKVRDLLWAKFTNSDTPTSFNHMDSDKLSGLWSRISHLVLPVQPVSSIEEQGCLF
# Sequence of Epidermal growth factor receptor (Homo sapiens) (P00533 whole entry, looked up): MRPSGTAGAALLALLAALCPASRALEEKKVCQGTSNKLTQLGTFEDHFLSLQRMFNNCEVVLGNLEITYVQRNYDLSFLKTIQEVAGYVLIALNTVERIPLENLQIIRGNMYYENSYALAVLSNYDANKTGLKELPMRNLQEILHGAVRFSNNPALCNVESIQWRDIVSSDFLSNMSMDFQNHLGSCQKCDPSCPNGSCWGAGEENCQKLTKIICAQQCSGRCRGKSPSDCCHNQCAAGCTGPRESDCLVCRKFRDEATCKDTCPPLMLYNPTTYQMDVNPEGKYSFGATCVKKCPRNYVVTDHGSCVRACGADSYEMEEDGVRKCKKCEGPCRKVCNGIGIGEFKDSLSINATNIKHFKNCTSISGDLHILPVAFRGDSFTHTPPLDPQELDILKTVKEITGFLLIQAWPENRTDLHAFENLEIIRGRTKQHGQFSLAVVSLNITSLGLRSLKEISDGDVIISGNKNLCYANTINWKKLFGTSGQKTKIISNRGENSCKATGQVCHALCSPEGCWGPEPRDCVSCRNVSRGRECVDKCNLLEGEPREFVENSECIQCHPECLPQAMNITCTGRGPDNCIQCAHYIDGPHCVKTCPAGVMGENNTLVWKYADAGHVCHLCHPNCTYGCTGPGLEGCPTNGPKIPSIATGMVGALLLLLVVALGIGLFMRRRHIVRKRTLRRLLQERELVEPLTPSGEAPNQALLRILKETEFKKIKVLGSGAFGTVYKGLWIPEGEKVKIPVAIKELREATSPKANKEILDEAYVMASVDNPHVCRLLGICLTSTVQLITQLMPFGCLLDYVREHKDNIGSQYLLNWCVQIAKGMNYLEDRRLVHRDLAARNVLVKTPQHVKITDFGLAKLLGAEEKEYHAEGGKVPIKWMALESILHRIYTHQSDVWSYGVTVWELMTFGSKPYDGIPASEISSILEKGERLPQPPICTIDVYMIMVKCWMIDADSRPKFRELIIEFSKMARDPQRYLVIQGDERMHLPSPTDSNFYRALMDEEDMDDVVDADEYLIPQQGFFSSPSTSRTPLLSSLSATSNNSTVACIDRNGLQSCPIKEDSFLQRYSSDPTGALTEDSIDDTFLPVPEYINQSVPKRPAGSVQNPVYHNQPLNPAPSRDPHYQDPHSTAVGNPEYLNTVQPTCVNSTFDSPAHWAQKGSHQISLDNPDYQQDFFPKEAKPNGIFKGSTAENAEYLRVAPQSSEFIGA
# Sequence of Neurogenic locus notch homolog protein 3 (Homo sapiens) (Q9UM47 whole entry, looked up): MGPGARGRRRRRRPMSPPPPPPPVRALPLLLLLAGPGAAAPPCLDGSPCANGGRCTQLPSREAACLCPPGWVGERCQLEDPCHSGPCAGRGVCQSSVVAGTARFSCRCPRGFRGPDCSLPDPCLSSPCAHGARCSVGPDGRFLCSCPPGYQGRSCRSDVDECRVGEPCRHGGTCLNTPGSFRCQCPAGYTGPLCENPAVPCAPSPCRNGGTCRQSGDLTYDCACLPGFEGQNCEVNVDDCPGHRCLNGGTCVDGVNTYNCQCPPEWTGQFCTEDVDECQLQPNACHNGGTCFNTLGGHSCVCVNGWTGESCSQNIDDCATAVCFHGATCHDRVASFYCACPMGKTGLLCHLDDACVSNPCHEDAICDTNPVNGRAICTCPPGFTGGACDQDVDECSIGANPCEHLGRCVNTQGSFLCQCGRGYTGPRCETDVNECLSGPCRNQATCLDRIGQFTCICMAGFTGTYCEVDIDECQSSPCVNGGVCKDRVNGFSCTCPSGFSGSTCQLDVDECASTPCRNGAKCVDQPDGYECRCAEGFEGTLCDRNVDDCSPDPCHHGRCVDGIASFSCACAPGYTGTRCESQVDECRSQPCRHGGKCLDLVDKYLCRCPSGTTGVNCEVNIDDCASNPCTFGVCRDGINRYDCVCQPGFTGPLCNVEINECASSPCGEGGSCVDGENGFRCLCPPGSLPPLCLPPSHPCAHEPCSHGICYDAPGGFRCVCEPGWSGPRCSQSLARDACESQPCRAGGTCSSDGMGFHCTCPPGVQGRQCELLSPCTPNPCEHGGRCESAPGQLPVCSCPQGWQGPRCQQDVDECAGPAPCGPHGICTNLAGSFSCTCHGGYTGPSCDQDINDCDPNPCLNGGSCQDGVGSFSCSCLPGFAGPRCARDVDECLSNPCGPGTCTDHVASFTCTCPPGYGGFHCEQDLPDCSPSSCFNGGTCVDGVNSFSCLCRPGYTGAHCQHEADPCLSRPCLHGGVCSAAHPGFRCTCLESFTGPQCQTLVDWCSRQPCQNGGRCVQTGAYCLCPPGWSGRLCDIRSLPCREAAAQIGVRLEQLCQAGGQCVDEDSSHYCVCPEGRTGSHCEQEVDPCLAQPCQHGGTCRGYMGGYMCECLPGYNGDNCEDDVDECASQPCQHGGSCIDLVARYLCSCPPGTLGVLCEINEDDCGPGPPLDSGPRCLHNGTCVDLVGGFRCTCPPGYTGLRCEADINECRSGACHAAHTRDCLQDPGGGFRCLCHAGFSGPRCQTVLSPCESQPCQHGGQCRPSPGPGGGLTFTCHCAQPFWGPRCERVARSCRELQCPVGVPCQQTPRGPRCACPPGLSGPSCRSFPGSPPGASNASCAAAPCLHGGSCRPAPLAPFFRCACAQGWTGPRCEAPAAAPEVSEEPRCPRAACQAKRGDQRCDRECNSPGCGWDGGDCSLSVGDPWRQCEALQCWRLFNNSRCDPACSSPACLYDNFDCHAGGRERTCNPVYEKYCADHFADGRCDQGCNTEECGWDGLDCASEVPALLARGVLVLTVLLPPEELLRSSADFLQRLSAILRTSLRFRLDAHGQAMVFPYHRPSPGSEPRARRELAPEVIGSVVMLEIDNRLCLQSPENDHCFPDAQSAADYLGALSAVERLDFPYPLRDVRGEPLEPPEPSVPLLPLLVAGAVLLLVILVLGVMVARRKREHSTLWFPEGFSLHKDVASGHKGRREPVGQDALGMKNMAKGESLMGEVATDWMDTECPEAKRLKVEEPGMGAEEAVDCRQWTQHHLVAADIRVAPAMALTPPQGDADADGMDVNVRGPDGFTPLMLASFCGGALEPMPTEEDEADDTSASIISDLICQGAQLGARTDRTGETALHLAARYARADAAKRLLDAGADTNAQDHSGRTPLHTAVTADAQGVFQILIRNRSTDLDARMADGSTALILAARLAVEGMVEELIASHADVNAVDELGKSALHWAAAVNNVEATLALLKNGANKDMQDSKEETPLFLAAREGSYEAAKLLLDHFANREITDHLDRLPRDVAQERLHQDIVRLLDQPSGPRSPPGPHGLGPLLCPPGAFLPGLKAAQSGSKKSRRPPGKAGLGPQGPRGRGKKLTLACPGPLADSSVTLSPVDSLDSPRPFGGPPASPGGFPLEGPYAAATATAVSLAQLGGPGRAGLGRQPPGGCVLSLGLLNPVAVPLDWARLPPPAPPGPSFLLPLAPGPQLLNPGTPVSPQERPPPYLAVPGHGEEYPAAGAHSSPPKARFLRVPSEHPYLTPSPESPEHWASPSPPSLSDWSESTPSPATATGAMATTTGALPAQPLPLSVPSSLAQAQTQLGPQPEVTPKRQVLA
# Sequence of Dickkopf-related protein 1 (Homo sapiens) (O94907 whole entry, looked up): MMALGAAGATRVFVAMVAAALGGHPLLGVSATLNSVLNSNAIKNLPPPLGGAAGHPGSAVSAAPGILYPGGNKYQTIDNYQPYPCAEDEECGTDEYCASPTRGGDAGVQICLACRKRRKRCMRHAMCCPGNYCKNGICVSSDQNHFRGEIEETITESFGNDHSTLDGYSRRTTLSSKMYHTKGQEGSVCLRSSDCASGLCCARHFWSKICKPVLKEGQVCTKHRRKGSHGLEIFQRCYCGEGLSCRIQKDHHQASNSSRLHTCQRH
# Sequence of Follistatin-related protein 3 (Homo sapiens) (O95633 whole entry, looked up): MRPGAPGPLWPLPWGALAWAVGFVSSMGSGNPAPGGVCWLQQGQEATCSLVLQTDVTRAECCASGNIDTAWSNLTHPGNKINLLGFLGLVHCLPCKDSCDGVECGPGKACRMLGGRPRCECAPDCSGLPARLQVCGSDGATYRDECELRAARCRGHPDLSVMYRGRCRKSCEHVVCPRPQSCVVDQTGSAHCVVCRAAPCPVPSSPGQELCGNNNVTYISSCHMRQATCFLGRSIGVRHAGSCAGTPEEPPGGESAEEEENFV
Compound,composite z-score [1],z-score [2],z-score [3],z-score [4],composite z-score [5],z-score [6],composite z-score [7],composite z-score [8],composite z-score [9],composite z-score [10],composite z-score [11],composite z-score [12],composite z-score [13],z-score [14],composite z-score [15],composite z-score [16],composite z-score [17],composite z-score [18],composite z-score [19],composite z-score [20]
COc1ccccc1CN1C(=O)c2ccccc2[C@@H](C(=O)NCCCN(C)C)[C@@H]1c1ccc(CO)cc1,-1.06,-0.376 (inactive),-2.26 (inactive),-1.63 (inactive),-1.07,0.874 (inactive),-0.135,-0.649,-0.784,-0.111,1.31,0.503,-0.205,-0.0655 (inactive),0.0373,-0.841,-0.127,-0.235,0.271,0.545
CN(C)CCCNC(=O)[C@@]1(Cc2ccccc2I)c2ccccc2C(=O)N(Cc2ccccc2)[C@H]1c1ccc(CO)cc1,1.53,-0.282 (inactive),-14 (active),-2.33 (inactive),3.43,0.207 (inactive),-0.542,0.557,1.08,0.0054,1.54,1.04,-0.726,0.652 (inactive),1.37,1.33,0.17,0.617,0.707,0.0573
COCCOC(=O)N1C(=O)[C@@]2(c3cc(C#CCCO)ccc31)[C@H](C(=O)N1CCN(c3ncccn3)CC1)[C@H]1C(=O)O[C@H](c3ccccc3)[C@H](c3ccccc3)N1[C@@H]2c1ccc(O)cc1,1.54,0.114 (inactive),-0.161 (inactive),1.63 (inactive),2.04,1.49 (inactive),-0.299,0.865,0.945,-0.219,1.3,-0.499,-0.345,0.894 (inactive),1.16,1.01,0.368,0.698,-0.0017,-0.242
O=C(NCCO)C1=C[C@H](Oc2ccccc2I)[C@@H](O)[C@H](NCc2ccc(F)cc2)C1,0.517,0.0567 (inactive),-20.5 (active),-0.455 (inactive),-0.992,-0.909 (inactive),-0.212,1.66,-0.0545,-0.202,-1.55,-0.472,-0.552,-0.635 (inactive),1.61,-0.814,-0.201,-1.52,1.19,-2.01
CCCCC(=C=CC[C@@H](O)c1cccc(OCCO)c1)C[C@@H](O)COCc1ccccc1,0.554,-0.59 (inactive),-1.95 (inactive),-0.601 (inactive),0.866,1.84 (inactive),-0.274,-0.0311,-0.184,-0.188,0.377,-0.17,-0.325,-1.21 (inactive),0.483,0.0702,-1.35,-0.526,-0.274,0.211
COCCOC(=O)N1C(=O)[C@@]2(c3cc(C#CCC(C(=O)OC)C(=O)OC)ccc31)[C@H](C(N)=O)[C@H]1C(=O)O[C@H](c3ccccc3)[C@H](c3ccccc3)N1[C@@H]2c1ccc(OCCO)cc1,1.53,2.23 (inactive),2.01 (inactive),6.44 (inactive),2.77,-0.55 (inactive),0.0139,0.813,1.08,-0.0245,1.13,0.271,0.25,-0.517 (inactive),1.11,1.31,0.776,1.01,0.614,0.444
COc1cc2c(cc1O)C(C1CC1)N(Cc1ccc([N+](=O)[O-])o1)CC2 (stereo not given),0.287,-0.123 (inactive),-3.53 (inactive),-2.16 (inactive),1.85,-1.16 (inactive),-0.0046,-0.2,0.903,-0.0734,1.53,0.158,0.391,-0.28 (inactive),0.839,0.812,0.117,0.228,-0.327,0.822
CC(=O)c1ccc(C(O)C2C=CC3C(=O)NC(=O)C3N2Nc2ccc(Cl)cc2Cl)cc1 (stereo not given),-0.002,0.727 (inactive),0.973 (inactive),1.14 (inactive),3,-1.08 (inactive),0.0277,-0.742,0.424,-0.0828,0.366,0.947,1.02,0.58 (inactive),0.554,-0.454,0.0262,0.141,-0.291,1.03
CCN(CC)c1ccc(N2CC=CC34O[C@@H]5C=CCOC(=O)[C@@H]5[C@H]3C(=O)N(CCO)[C@@H]4C2=O)cc1 (stereo not given in full),-0.503,0.907 (inactive),-1.02 (inactive),-0.108 (inactive),0.174,1.47 (inactive),-0.0041,-1.35,-0.373,-0.334,1.47,-0.0117,0.54,0.0206 (inactive),-0.938,-0.562,-1.66,-0.952,-1.51,-0.292
COc1ccc(CCNC(=O)[C@@]2(Sc3ccc(C)cc3)CC(=O)N(C(C)C)[C@@H]2c2ccc(CO)cc2)cc1,0.633,0.956 (inactive),0.0503 (inactive),0.088 (inactive),2.09,-0.015 (inactive),0.0507,-1.4,-1.15,-0.249,1.41,0.0055,0.983,0.239 (inactive),-0.855,-0.897,-2.03,-1.45,-2,-0.87
